The results in this text go back to PubChem BioAssay (Tox21).

A number with no mark means an inactive call. Results filed as inconclusive are left out. Calls of active or inactive are those of the source. Calls come from the whole dose curve; as a rule, active = well fitted curve in the direction sought with a large enough effect in the repeat runs; inconclusive = weak or mixed curves; inactive = no such curve, though single readings can be large; an effect the other way counts as inactive or inconclusive.

A short description of assay [1]: qHTS RealTime-Glo MT Cell Viability Assay in HEK293 cells - 40 hour (AID 1224874). For max response: % is set by controls: 0 for no effect and ±100 for the full control effect. Note: nearly all actives have a fitted effect of over 50% in size. Note: potency is the fitted concentration of half-maximal effect. The settings on record: RealTime-Glo luminescence; max response: hits give low values. The gist of the method:
(§1)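 Real-time viability in HEK293: signal arises when living cells convert a prosubstrate for NanoLuc in the medium, so luminescence tracks viable cell number. Compound (23 nL, DMSO) added 5 h post-seeding; kinetic reads at 0–40 h, 37 C.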

Assay [2] can be described thus: A CellTox Green Cytotoxicity Assay to monitor cytotoxicity in HEK293 cells - 24 hour (AID 1224875). Note: nearly all actives have a fitted effect of over 45% in size. Note: potency is the fitted concentration of half-maximal effect. The gist of the method: (§2)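 Cells (HEK293, 600/well) and dye reagent are dispensed together. After 5 h at 37 C, 23 nL compound is pinned in. Plates stay at 37 C for 40 h with fluorescence read at 0h, 8h, 16h, 24h, 32h and 40h.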
Assay [3] in a line: A CellTox Green Cytotoxicity Assay to monitor cytotoxicity in HepG2 cells - 16 hour (AID 1224876). Note: nearly all actives have a fitted effect of over 45% in size. Note: potency is the fitted concentration of half-maximal effect. The gist of the method: (§3)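 Cells and non-lytic dye reagent are dispensed together (600 HepG2 cells/well) and incubated 5 h before DMSO compound transfer. Kinetic fluorescence is then recorded in the same wells during 40 h at 37 C.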
A short description of assay [4]: A CellTox Green Cytotoxicity Assay to monitor cytotoxicity in HepG2 cells - 24 hour (AID 1224878). For Cytotoxicity: % is set by controls: 0 for no effect and ±100 for the full control effect. Note: nearly all actives have a fitted effect of over 45% in size. Note: potency is the fitted concentration of half-maximal effect. The gist of the method: as §3
Assay [5] can be described thus: A CellTox Green Cytotoxicity Assay to monitor cytotoxicity in HepG2 cells - 40 hour (AID 1224879). Note: nearly all actives have a fitted effect of over 40% in size. Note: potency is the fitted concentration of half-maximal effect. The gist of the method: as §3
Assay [6] can be described thus: qHTS RealTime-Glo MT Cell Viability Assay in HEK293 cells - 0 hour (AID 1224880). Note: top concentration of the series differs between compounds; % is set by controls: 0 for no effect and ±100 for the full control effect; nearly all actives have a fitted effect of over 45% in size. The gist of the method: as §1
Assay [7] in a line: A CellTox Green Cytotoxicity Assay to monitor cytotoxicity in HEK293 cells - 32 hour (AID 1224881). Note: nearly all actives have a fitted effect of over 40% in size. Note: potency is the fitted concentration of half-maximal effect. The gist of the method:
as §2

Assay [8] can be described thus: A CellTox Green Cytotoxicity Assay to monitor cytotoxicity in HepG2 cells - 0 hour (AID 1224882). Note: % is set by controls: 0 for no effect and ±100 for the full control effect; nearly all actives have a fitted effect of over 35% in size. The gist of the method: as §3
Assay [9] is described as follows: A CellTox Green Cytotoxicity Assay to monitor cytotoxicity in HepG2 cells - 32 hour (AID 1224883). Note: nearly all actives have a fitted effect of over 50% in size. Note: potency is the fitted concentration of half-maximal effect. The gist of the method:
as §3

Assay [10] is described as follows: A CellTox Green Cytotoxicity Assay to monitor cytotoxicity in HEK293 cells - 8 hour (AID 1224884). Note: nearly all actives have a fitted effect of over 35% in size. Note: potency is the fitted concentration of half-maximal effect. The gist of the method:
as §2

Assay [11] in a line: A CellTox Green Cytotoxicity Assay to monitor cytotoxicity in HEK293 cells - 16 hour (AID 1224888). Note: nearly all actives have a fitted effect of over 35% in size. Note: potency is the fitted concentration of half-maximal effect. The gist of the method: as §2
Assay [12] is described as follows: qHTS RealTime-Glo MT Cell Viability Assay in HepG2 cells - 0 hour (AID 1224889). Note: % is set by controls: 0 for no effect and ±100 for the full control effect; nearly all actives have a fitted effect of over 50% in size. The gist of the method: (§4)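 Cells + NanoLuc/prosubstrate dispensed (600 cells/well) → 5 h at 37 C/5% CO2 → compounds in DMSO transferred → 40 h incubation at 37 C, luminescence read at 0, 8, 16, 24, 32, 40 h.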
A short description of assay [13]: A CellTox Green Cytotoxicity Assay to monitor cytotoxicity in HepG2 cells - 8 hour (AID 1224890). Note: nearly all actives have a fitted effect of over 45% in size. Note: potency is the fitted concentration of half-maximal effect. The gist of the method:
as §3

Assay [14] is described as follows: qHTS assay to identify small molecule antagonists of the estrogen receptor alpha (ER-alpha) signaling pathway using the BG1 cell line in the presence of 0.1 nM 17-beta-estradiol - cell viability counter screen (AID 1259241). Note: % is set by controls: 0 for no effect and ±100 for the full control effect; nearly all actives have a fitted effect of over 40% in size. The gist of the method: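 Cells were plated and left 24 hr, compounds in DMSO were pinned in, 17beta-estradiol was added to 0.1 nM final, and after 22 hr CellTiter-Fluor reagent was added for 30 min before fluorescence was read.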

Assay [15] in a line: qHTS RealTime-Glo MT Cell Viability Assay in HepG2 cells - 8 hour (AID 1224873). Note: nearly all actives have a fitted effect of over 55% in size. Note: potency is the fitted concentration of half-maximal effect. The gist of the method: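 HepG2 cells (600/well) mixed with RealTime-Glo MT reagent, settled 5 h at 37 C/5% CO2 before compound addition. Nonlytic NanoLuc luminescence from viable-cell prosubstrate reduction read repeatedly during 40 h treatment at 37 C.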
Assay [16] can be described thus: qHTS RealTime-Glo MT Cell Viability Assay in HepG2 cells - 32 hour (AID 1224877). Note: nearly all actives have a fitted effect of over 55% in size. Note: potency is the fitted concentration of half-maximal effect. The gist of the method:
as §4

The nature of assay [17]: qHTS RealTime-Glo MT Cell Viability Assay in HepG2 cells - 16 hour (AID 1224885). Note: nearly all actives have a fitted effect of over 50% in size. Note: potency is the fitted concentration of half-maximal effect. The gist of the method:
as §4

Assay [18] can be described thus: qHTS RealTime-Glo MT Cell Viability Assay in HEK293 cells - 8 hour (AID 1224887). Note: nearly all actives have a fitted effect of over 50% in size. Note: potency is the fitted concentration of half-maximal effect. The gist of the method:
as §1

Assay [19] in a line: qHTS RealTime-Glo MT Cell Viability Assay in HEK293 cells - 24 hour (AID 1224886). The gist of the method: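 Tox21 10K qHTS, HEK293, 600 cells/well, RealTime-Glo reagent co-dispensed with cells; 5 h preincubation, compound by pintool, 37 C, luminescence at 0–40 h.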

As to `CC(C)(C)c1cc(CCC(=O)NCCCCCCNC(=O)CCc2cc(C(C)(C)C)c(O)c(C(C)(C)C)c2)cc(C(C)(C)C)c1O`, the max response in assay [1] was -24.8%. In addition, the Potency result in assay [2], in [3], in [4], in [5], in assay [6] and in assay [7] was “inactive” each time. For the same compound, the Potency result in [8], in assay [9], in [10], in [11], in [12] and in [13] was “inactive” in each case. Besides, the Potency result in assay [14] is “inactive”.
As to `CC(C)(C)CC(C)(C)c1ccccc1O`, the Potency result in assay [15], in assay [16], in assay [6], in assay [8], in assay [17] and in [12] was “inactive” throughout. Further, the Potency was 39.1 µM (active) in [2]; 27.7 µM (active) in [4]; 34.9 µM (active) in assay [5]; 43.9 µM (active) in [7]; 27.7 µM (active) in [9]; 39.1 µM (active) in assay [10]. Besides, the figures for the Potency in [18] and in [11] were 34.9 µM (active) and 39.1 µM (active), respectively.
In the case of `O=C(c1ccccc1)c1cc(Cl)ccc1O`, the Potency entry in assay [15], in [3], in [16], in [4], in [5] and in assay [6] was “inactive” in each case. The Potency result in [8], in assay [9], in assay [10], in assay [17], in assay [11] and in assay [12] was “inactive” each time. The Potency result in [13] and in assay [14] was “inactive” throughout.
As to `CC[N+](CC)(CC)Cc1ccccc1`, the Potency result in assay [15], in assay [3], in assay [16], in [4], in [5] and in assay [6] was “inactive” in each case. Moreover, the Potency entry in [7], in assay [8], in assay [9], in assay [10], in assay [17] and in assay [18] was “inactive” in each case. Besides, the Potency entry in [12], in assay [13] and in [14] was “inactive” in each case.
With `CCCCOc1ccc(C(=O)CCN2CCCCC2)cc1`, the Potency in assay [1] is 13.4 µM (active); in assay [16], 10.7 µM (active); in [4], 19 µM (active); in assay [5], 19 µM (active); in assay [7] it was 19 µM (active); in assay [9] it was 12 µM (active). The Potency in assay [17] was 23.9 µM (active); in [19], 23.9 µM (active); in [13] it was 21.3 µM (active). The Potency result in assay [6], in assay [8], in [10], in assay [11], in [12] and in assay [14] was “inactive” each time.
Take `NC1(c2ccc(-c3nc4ccn5c(=O)[nH]nc5c4cc3-c3ccccc3)cc2)CCC1`: the Potency in assay [5] was 26.8 µM (active); in [9] it was 26.8 µM (active); in [17] it was 23.9 µM (active); in [19] it was 3.01 µM (active); in assay [18], 10.7 µM (active). Besides, the Potency result in assay [6], in assay [8] and in assay [12] was “inactive” throughout.
For `CCCCOCC`, the Potency result in assay [15], in assay [2], in [3], in assay [16], in assay [4] and in [5] was “inactive” in each case. Further, the Potency entry in [7], in assay [8], in assay [9], in assay [10], in assay [17] and in assay [11] was “inactive” throughout. Moreover, the Potency entry in assay [12], in [13] and in [14] was “inactive” in each case.
For the compound `Cc1ccc(-n2[nH]c(C)c(N=Nc3cccc(-c4cccc(C(=O)O)c4)c3O)c2=O)cc1C`, the Potency result in [15], in assay [2], in [3], in assay [4], in [5] and in assay [6] was “inactive” throughout. The Potency result in assay [7], in assay [8], in [9], in assay [10], in assay [17] and in assay [18] was “inactive” in each case. The Potency result in [11], in assay [12] and in assay [13] was “inactive” in each case.
`CC(C)OC(=O)c1cc(C(=O)OC(C)C)cc([N+](=O)[O-])c1`: the Potency entry in [15], in assay [3], in assay [16], in assay [5], in assay [6] and in [8] was “inactive” throughout. The Potency result in assay [17], in [11], in [12], in assay [13] and in [14] was “inactive” in each case.
Turning to `CC(C)c1cccc(C(C)C)c1N1C(=O)c2ccc(O)cc2C1=O`, the Potency in [15] was 43.6 µM (active); in assay [3] it was 24.5 µM (active); in assay [16], 43.6 µM (active); in assay [4], 24.5 µM (active); in assay [5], 24.5 µM (active); in assay [9], 24.5 µM (active). In addition, the figures for the Potency in [17] and in [13] were 49 µM (active) and 38.9 µM (active), respectively. For the same compound, the Potency entry in assay [6], in assay [8], in [10], in assay [18], in assay [11] and in [12] was “inactive” in each case. For the same compound, in assay [14], the Potency result was “inactive”.
As to `C=C1C(C)(C)[C@@]2(Cl)C(Cl)[C@]1(Cl)C(Cl)(Cl)C2(Cl)Cl` (stereo partly drawn), the Potency entry in assay [3], in assay [6], in [8], in assay [12], in assay [13] and in assay [14] was “inactive” in each case. Also, the Potency in [4] was 48.1 µM (active); in assay [5], 53.9 µM (active); in [9], 53.9 µM (active); in assay [18], 53.9 µM (active).
For the compound `Cc1cc2c(C(C)C)c(O)c(O)c(C=O)c2c(O)c1-c1c(C)cc2c(C(C)C)c(O)c(O)c(C=O)c2c1O`, the Potency is 8.49 µM (active) in assay [1]; 19 µM (active) in [2]; 21.3 µM (active) in [16]; 26.8 µM (active) in assay [5]; 21.3 µM (active) in assay [7]; 16.9 µM (active) in assay [11]. Moreover, the Potency result in [3], in assay [6], in assay [8], in assay [12], in assay [13] and in [14] was “inactive” throughout.
For the compound `c1ccc(Sc2ccccc2)cc1`, the Potency result in [15], in assay [2], in assay [3], in assay [16], in assay [4] and in [6] was “inactive” in each case. The Potency entry in assay [7], in assay [8], in assay [10], in assay [17], in [18] and in assay [11] was “inactive” throughout. For the same compound, the Potency entry in [12], in [13] and in assay [14] was “inactive” throughout.
